# Experimental data from ChEMBL document CHEMBL3988442, “University of Dundee, Small-Polar-MMV Screening Library” (2021).
# The whole screen tested about 66,000 compounds, of which about 960 (1.5%) showed an effect of 50% or more. This excerpt belongs to a sample that is enriched for strong results.
# Test system: Trypanosoma brucei
# Experiment: Trypanosoma brucei 72 hour study
# Assay type: functional, organism-based
# Design: scale not given: in the data most compounds retested in dose-response had high values
SMILES,"Percent Effect (30 µM, 30.03 µM)","Percent Effect (30.3 µM, […])"
CN1CCN(S(=O)(=O)c2cccnc2)c2cnccc21,,-3.164%
O=C(O)C(F)(F)F.O=C(c1ccnnc1)N1C[C@H](Oc2ccccn2)[C@H]2OCCC[C@H]21,,-55.97%
O=C(c1cnn(-c2ccccc2F)c1)N1CCN(CCO)CC1,1.358%,
CN1CC2(CCN(Cc3cccnc3)CC2)c2cc(F)ccc21,,-24.44%
CCN(CC)S(=O)(=O)c1ccc(CCC(=O)NCc2cc(C)on2)cc1,,-181.3%
CCCNC(=O)c1cc2c(s1)CCN2C(=O)c1ccccc1,,-5.969%
O=C(O)C(F)(F)F.O=C(c1ccc[nH]1)N1CCn2cc(Cn3cccn3)nc2C1,,63.53%
CN(C)[C@@H]1CN(Cc2ccccc2O)C[C@H]1c1cn(C)c2ccccc12.Cl,,100%
Cc1n[nH]c(C)c1CCC(=O)N1CCC(O)(CN2CCOCC2)C1 (centres undefined),,-4.476%
COc1ccc(C2Nc3cc(Cl)ccc3C3=NCCN32)cc1O (centres undefined),,12.75%
Cc1cnc(N2CCO[C@@H]3CC(COCc4cccnc4)C[C@H]32)nc1.O=C(O)C(F)(F)F.O=C(O)C(F)(F)F (some centres undefined),,-14.97%
Cc1c(Br)cc2c(c1C)OCC(N(C)C)C2=O (centres undefined),,0.8254%
CN1CC(C(=O)NCCc2ccn(-c3ccc(F)cc3)n2)CC1=O (centres undefined),,-29.7%
CCCc1cc(C(=O)N2C[C@H]3CC=C(C)C[C@H]3C2)ccn1,,56.41%
CN(C)c1ncc(C2Nc3cc(Cl)ccc3C3=NCCCN32)cn1.Cl (centres undefined),,62.93%
Cn1ncc2c1CCCC2NCc1cccc(OC2CCCC2)c1 (centres undefined),,65.11%
Cc1ccc(CNCc2c[nH]nc2C(C)(C)C)c(OC2CCOC2)c1 (centres undefined),-38.61%,
Cl.c1cc(NCc2ccncc2)nc(C2CCCNC2)c1 (centres undefined),,-1.5%
CN(C)CC1(O)CCN(C(=O)Cc2ccc(Cl)c(Cl)c2)C1 (centres undefined),-2.195%,
Cc1cccc(CN2CCO[C@@H]3CC(COc4ccccn4)C[C@H]32)n1.O=C(O)C(F)(F)F.O=C(O)C(F)(F)F (some centres undefined),,-29.04%
